# Data: PubChem BioAssay (NCATS)
# Values without a mark were called inactive. Records with an inconclusive call do not appear. Activity calls are given as the source filed them. Unless noted, the call rests on the fitted dose curve; in most records, active means well fitted curve in either direction with a large enough effect (not every such curve was filed as active); inconclusive means small, poorly fitted or top-dose-only effect, or another doubt; inactive means flat fitted curve, though single readings scatter.
# Assays:
# [1] = AP1 Signaling Pathway (AID 357); conditions: ME-180 AP-1-bla reporter, EGF-induced, beta-lactamase ratio, 5 h; at 17.2 µM (top of the series) unless noted; further: on the % scale 0 is the no-effect control and ±100 the full control effect
# Procedure, shortened: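 AP-1-bla ME-180 cells with beta-lactamase reporter under AP-1 response element, stimulated with EC50 EGF; compounds titrated, 5 hours at 37 degrees Celsius. CCF4 read at 460/530 nm ratio; positive and negative modulators judged by AC50.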
# [2] = NFAT Signaling Pathway (AID 444); conditions: Jurkat NFAT-bla M1, carbachol, beta-lactamase ratio, 5 h; at 17.2 µM (top of the series) unless noted;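 further: carbachol stimulus at about its EC50 of 1 µM final; on the % scale 0 is the no-effect control and ±100 the full control effect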
# Procedure, shortened: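 Read-out: CCF4 FRET ratio (460 nm/530 nm) after 1 h RT dye loading, used for %activity and AC50 from titration series. Cells: Jurkat NFAT-β-lactamase/M1 line, treated with compound plus 1 uM carbachol for 5 h, 37 °C.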
# [3] = Stat Signaling Pathway (AID 446); conditions: ME-180 SIE beta-lactamase reporter, IL-6 stimulated, 5 h; at 17.2 µM (top of the series) unless noted;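 further: ME-180 cervical cancer cells given 40 pM IL-6 alongside compound; SIE-controlled beta-lactamase reporter measured as 460/530 nm FRET emission ratio; on the % scale 0 is the no-effect control and ±100 the full control effect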
# Procedure, shortened: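 Reporter line: ME-180 cervical carcinoma, SIE-beta-lactamase. Treatment: compound with 40 pM IL-6, 5 hrs, 37 C, in low-serum OPTI-MEM with 10 mM HEPES pH 7.3. Detection: 460/530 nm fluorescence.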
# [4] = molecular target: Glucocorticoid receptor (Homo sapiens) (UniProt P04150); experiment: GR-GFP Redistribution (AID 450;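 active means compounds whose dose series gives a full or clear partial fitted curve of increased nuclear translocation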; further: potency means the concentration at half of the fitted maximal effect)
# Chain of Glucocorticoid receptor (Homo sapiens) (P04150 whole entry, looked up): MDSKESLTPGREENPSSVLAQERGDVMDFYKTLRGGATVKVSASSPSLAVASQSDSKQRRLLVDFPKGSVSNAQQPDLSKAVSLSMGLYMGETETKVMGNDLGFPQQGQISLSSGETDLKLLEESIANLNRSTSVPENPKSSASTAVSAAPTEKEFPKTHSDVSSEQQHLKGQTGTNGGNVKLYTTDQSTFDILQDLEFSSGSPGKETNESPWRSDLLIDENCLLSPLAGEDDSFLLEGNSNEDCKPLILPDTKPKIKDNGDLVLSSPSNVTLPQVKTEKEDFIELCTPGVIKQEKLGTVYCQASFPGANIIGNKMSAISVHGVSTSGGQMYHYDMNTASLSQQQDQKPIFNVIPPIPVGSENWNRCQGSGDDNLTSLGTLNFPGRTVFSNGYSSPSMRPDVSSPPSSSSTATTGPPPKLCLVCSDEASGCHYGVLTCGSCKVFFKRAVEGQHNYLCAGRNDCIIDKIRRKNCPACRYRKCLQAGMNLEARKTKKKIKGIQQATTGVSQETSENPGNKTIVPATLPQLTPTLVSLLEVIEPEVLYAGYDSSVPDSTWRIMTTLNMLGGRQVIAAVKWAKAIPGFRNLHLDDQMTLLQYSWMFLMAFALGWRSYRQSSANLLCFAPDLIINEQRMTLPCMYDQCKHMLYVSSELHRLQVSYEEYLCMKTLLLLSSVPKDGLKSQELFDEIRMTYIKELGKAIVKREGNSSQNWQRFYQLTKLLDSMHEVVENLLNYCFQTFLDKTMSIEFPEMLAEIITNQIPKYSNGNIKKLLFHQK
SMILES,"activity change, negative = inhibition [1]","activity change, negative = inhibition [2]","activity, negative = inhibition [3]",Potency [4]
COC(=O)c1cc(Br)c(=O)n(Cc2cccnc2)c1,2.36%,10.7%,9.48%,> 20.6 µM
O=C1C2CC=C(Cl)CC2C(=O)N1CNc1ccccn1 (centres undefined),-0.589%,-12.9%,7.34%,> 20.6 µM
COc1ccc(-n2ncc3c(N4CCC(C(N)=O)CC4)ncnc32)cc1,-0.0678%,6%,-1.03%,> 20.6 µM
CCC(NC(=O)NC1=NCCS1)(C(F)(F)F)C(F)(F)F,8.03%,-10%,15.4%,> 20.6 µM
COc1cc(/C=N/n2c(C)nnc2C)cc(OC)c1OC,-12.3%,10.5%,-4.5%,> 20.6 µM
CC(=O)C1=C(O)C(=O)N(c2ccc(S(N)(=O)=O)cc2)C1c1ccccc1F (centres undefined),-4.17%,5.76%,-0.593%,> 20.6 µM
COc1ccc(-n2ncc3c(Nc4cccc(C)c4)ncnc32)cc1,1.56%,-11.9%,-27.7%,> 20.6 µM
CCOCCn1c(SCc2c(F)cccc2Cl)nc2c1c(=O)[nH]c(=O)n2C,-8.65%,-17.4%,-2.5%,> 20.6 µM
Cc1cc2ccccc2cc(C)c1=O,9.45%,-28.3%,-25.4%,> 20.6 µM
COc1ccc(/C(O)=C2/C(=O)C(=O)N(CCN(C)C)C2c2ccccn2)cc1OC (centres undefined),4.92%,-3.03%,-3.63%,> 20.6 µM
Cn1c(Cn2cnc(Cl)c2Cl)nc2ccccc21,2.26%,-0.211%,7.94%,> 20.6 µM
Cn1c(SCC(=O)N2CCOCC2)nnc1-c1cccc(NC(=O)c2ccccc2F)c1,-25.9%,-5.78%,12%,> 20.6 µM
COC(=O)c1cc(Br)c(=O)n(-c2cc(C)on2)c1,8.72%,12.9%,7.11%,> 20.6 µM
Cc1ccc(C(=O)NCCCNCCCNC(=O)c2ccc(C)nc2)cn1,8.18%,-5.81%,5.34%,> 20.6 µM
O=C(NCc1cccnc1)NC(C(F)(F)F)C(F)(F)F,12.5%,2.52%,8.58%,> 20.6 µM
O=C(c1cc(N2CCCCC2)nc2ccccc12)N1CCOCC1,-15.6%,-13.8%,4.94%,> 20.6 µM
COc1ccc(C(=O)/C=C/Nc2cccc(C)n2)cc1OC,-16.3%,22.7%,0.139%,> 20.6 µM
CC1CCCCN1C(=O)C12CCC(C)(/C(=N/O)C1)C2(C)C (centres undefined),-2.56%,6.34%,7.2%,> 20.6 µM
COC(=O)C1C(=O)NCC1c1ccccc1 (centres undefined),9.38%,-1.78%,7.06%,> 20.6 µM
CC(=O)Nc1ccc(NCC(O)COc2ccccc2)cc1 (centres undefined),-3%,-5.41%,3.96%,> 20.6 µM
CC(=O)/C(C#N)=C1\NC(=O)C(Cc2ccccc2)S1 (centres undefined),0.644%,-11.2%,3.16%,> 20.6 µM
Cc1cc(C)cc(CC2CC(=O)N(c3cc(C)on3)C2=O)c1 (centres undefined),-8.62%,-3.65%,-12.9%,> 20.6 µM
CCCCN1C(=O)C(O)=C(C(C)=O)C1c1ccc(OC)cc1OC (centres undefined),8.36%,16.7%,-4.22%,> 20.6 µM
COc1cccc(C2/C(=C(\O)c3ccc(OC)c(OC)c3)C(=O)C(=O)N2c2cc(C)on2)c1 (centres undefined),-7.94%,6.78%,-8.6%,> 20.6 µM
CC1(C)Cc2c(c(-c3ccccc3)[nH]c(=O)c2C#N)CS1,-0.182%,2.27%,-8.62%,> 20.6 µM
CN1CCc2c(n(CC(O)CN3C(=O)c4ccccc4S3(=O)=O)c3ccccc23)C1=O (centres undefined),27.1%,6.52%,-6.51%,> 20.6 µM

SMILES,"activity change, negative = inhibition [1]","activity change, negative = inhibition [2]","activity, negative = inhibition [3]",Potency [4]
COCc1[nH]nc2c1C(c1cccc(OC)c1)C(C#N)=C(N)O2 (centres undefined),-19.1%,-19.7%,-11%,> 20.6 µM
Cc1cc(/C(O)=C2\C(=O)C(=O)N(CCN(C)C)C2c2ccncc2)ccc1OCc1ccccc1 (centres undefined),-14.5%,17.3%,4.75%,> 20.6 µM
CC(=O)c1cccc(N=C2NC(=O)C(CO)(CO)S2)c1,3.54%,-3.93%,4.42%,> 20.6 µM
CCCOc1ccc(/C(O)=C2/C(=O)C(=O)N(CCN3CCOCC3)C2c2ccccc2)cc1 (centres undefined),-16.7%,4.9%,-4.33%,> 20.6 µM
C=CCNc1nc(-c2ccc(O)c(C(N)=O)c2)cs1,-14.5%,25.2%,-12.3%,> 20.6 µM
Cc1nccn1-c1cc(C(C)C)c(C#N)c2nc3ccccc3n12,0.38%,-0.783%,-0.277%,> 20.6 µM
COc1ccc2[nH]c(C)c(C(=O)CN3CCc4cc(OC)c(OC)cc4C3)c2c1,-11.9%,1.37%,4.19%,> 20.6 µM
CCOP(=O)(c1ccccc1)c1nc(-c2ccc(F)cc2)oc1N1CCCCC1 (centres undefined),-11.9%,3.09%,4.79%,> 20.6 µM
CCN1CCc2c(C#N)c(NCc3ccccc3)nc(N(CC)CC)c2C1,2.07%,1.29%,12.6%,> 20.6 µM
CCN(CC)S(=O)(=O)c1ccc2c(c1)c(C(=O)O)cn2C,-6.47%,-1.02%,1.11%,> 20.6 µM
O=C(NCCO)C1(c2ccccc2)CCCC1,15.9%,-7.5%,2.26%,> 20.6 µM
CCOC(=O)c1c(N)sc(=S)c2c1CCC2,-21.1%,-6.19%,-7.28%,> 20.6 µM
Cc1cc(OCC(=O)Nc2ccc3oc(-c4ccncc4)nc3c2)ccc1Cl,-4.67%,16.6%,3.21%,> 20.6 µM
CCC(CC)n1[nH]c(=O)cc1N,-9.54%,14.2%,2.51%,> 20.6 µM
Cc1ccc(-n2nc3cc(Cl)c(NC(=O)c4ccco4)cc3n2)cc1,28.5%,-3.83%,-1.11%,> 20.6 µM
S=C(N=Nc1ccccc1)NNc1ccccc1,7.8%,14%,-0.775%,> 20.6 µM
O=C(NCC(F)(F)F)N1CCOCC1,6.11%,0.794%,-4.01%,> 20.6 µM
Cc1ccc(C2/C(=C(/O)c3cnn(-c4ccccc4)c3C)C(=O)C(=O)N2CCN2CCOCC2)o1 (centres undefined),-8.72%,16.8%,-14.9%,> 20.6 µM
COCCNc1oc(-c2ccc(C)cc2)nc1C#N,-6.25%,1.1%,0.279%,> 20.6 µM
COc1ccc(C2/C(=C(/O)c3ccccc3)C(=O)C(=O)N2c2ncccn2)cc1OC (centres undefined),-3.2%,-4.09%,-0.726%,> 20.6 µM
CCOc1ccc(C2C(C(=O)c3ccc(C)o3)=C(O)C(=O)N2CCCN(CC)CC)cc1 (centres undefined),-5.84%,12.8%,6.24%,> 20.6 µM
Cc1nc2c(o1)CCc1ccccc1C2N1CCN(C)CC1 (centres undefined),22.5%,-82.4% (active),3.94%,> 20.6 µM
Cc1ccc(S(=O)(=O)/C(C#N)=C/c2c(N3CCN(C)CC3)nc3ccccn3c2=O)cc1,-12.9%,-5.08%,1.8%,> 20.6 µM
Cc1nc(NS(=O)(=O)c2ccccc2)sc1NC(=O)OCCN(C)C,-8.74%,13.4%,0.248%,> 20.6 µM
CCOC(=O)c1[nH]c2ccccc2c1NC(=O)CCN1CCN(C(=O)OCC)CC1,-2.19%,1.86%,-0.665%,> 20.6 µM
